Most compounds without a hit are left out; they make up all but 2.1% or so of the library.
eIF4H inh: inhibitors of RNA binding by human eIF4H. Q15056. eIF4H fluorescence polarization binding assay. inhibition, % at 35 µM. hit rate 0.94% among 290,000. AID 2012;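 also: calls also rest on retests at 20 µM and on dose response follow-up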
CendR NRP1 mod: alters CendR peptide binding to human NRP-1. hit rate 0.85% among 360,000. FAM-RPARPAR peptide binding to NRP-1, fluorescence polarization. inhibition, % at 25 µM;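 active = inhibition or corrected inhibition above about 18%, plus a signal ratio from 0.5 to 1.5, limit read from the data, passing the limit was not always enough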
PABP1 MLLE inh: inhibitors of microRNA-mediated deadenylation, human PABP1 MLLE binding | inhibition, % at 20 µM | hit rate 0.36% among 360,000 | GST-MLLE / FITC-PAM2 fluorescence polarization | P11940; in the data active = inhibition above about 35%, passing the limit was not always enough;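 also: plate controls were DMSO wells with GST-MLLE for no effect and wells lacking GST-MLLE protein for full effect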
Target sequence (P11940 whole entry, looked up): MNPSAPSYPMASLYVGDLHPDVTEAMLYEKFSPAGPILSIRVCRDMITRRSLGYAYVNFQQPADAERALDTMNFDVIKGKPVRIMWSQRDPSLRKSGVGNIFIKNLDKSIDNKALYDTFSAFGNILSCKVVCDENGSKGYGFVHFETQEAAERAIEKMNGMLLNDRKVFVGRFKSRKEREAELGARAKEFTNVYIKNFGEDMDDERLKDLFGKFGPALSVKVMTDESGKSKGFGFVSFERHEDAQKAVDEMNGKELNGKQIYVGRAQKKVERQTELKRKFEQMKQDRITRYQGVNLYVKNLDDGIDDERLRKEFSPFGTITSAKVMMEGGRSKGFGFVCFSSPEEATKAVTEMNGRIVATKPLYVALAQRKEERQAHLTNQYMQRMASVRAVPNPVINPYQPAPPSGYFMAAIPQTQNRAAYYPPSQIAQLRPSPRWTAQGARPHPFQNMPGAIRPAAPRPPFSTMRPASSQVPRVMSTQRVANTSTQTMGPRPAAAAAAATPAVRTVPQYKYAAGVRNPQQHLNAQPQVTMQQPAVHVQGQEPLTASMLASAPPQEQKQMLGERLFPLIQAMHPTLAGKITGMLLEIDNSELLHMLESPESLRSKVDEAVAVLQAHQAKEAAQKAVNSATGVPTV
PABP FP inh: blocks human PABP binding to poly(A) RNA | fluorescence polarization | inhibition, % at 35 µM | hit rate 1% among 290,000 | AID 2014;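 also: calls also rest on retests at 20 µM and on dose response follow-up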
* hit, by the source's call; ? = inconclusive; . = no result shown; + = active, no number. Unless noted, no rule for the calls is given here.

SMILES	eIF4H inh	CendR NRP1 mod	PABP1 MLLE inh	PABP FP inh
CCOc1ccccc1N(CC(=O)NC1CCCCC1)S(=O)(=O)c1ccccc1	10	2	-8	11
N#Cc1c(N)nc2c(c1-c1ccc(Br)s1)CCCC2	-6	-22	-9	28
FC(F)(F)c1ccc2c(c1)NCC1CCCN21 (stereo unspecified)	53*	-12	-8	23*
COC(=O)c1c(C(=O)OC)c(-c2ccccc2)n2c1CCC2	6	38*	4	-3
O=C(O)c1ccc(-c2ccc(/C=N/Nc3ccc([N+](=O)[O-])cc3)o2)cc1	45	68	-140	16
CCCC(=O)N1CCC1(C)C(=O)NS(=O)(=O)c1cccs1 (stereo unspecified)	.	-79	13	.
O=c1/c(=C/c2ccco2)sc2n1CN(c1ccccc1)CN=2	-8	3	-10	-2
CCCn1c(/C=C/c2ccccc2)nc2ccccc21	0	-12	10	-1
Cc1cc(C)n(-c2ccc(NC(=O)C3CCCCN3C(=O)c3cc(C)oc3C)cc2)n1 (stereo unspecified)	-8	4	-3	8
COc1ccc(OCC(=O)NC(=O)c2ccccc2OC)c([N+](=O)[O-])c1	.	-12	-7	.
Cc1cccc(NS(=O)(=O)c2ccc(C)c(C(=O)N(C)C3CCN(C)CC3)c2)c1	.	-1	7	.
CC(C)(C)c1ccc(C(=O)NC(=S)Nc2ccc(N3CCOCC3)cc2)cc1	5	8	34	52*
C=C(C)C(=O)Nc1cccc(C2=NOC3(C2)C[C@@H](C(N)=O)N(C(=O)CC(c2ccccc2)c2ccccc2)C3)c1 (stereo partly specified)	90*	-11	2	52*
Clc1ccc(-c2cn3cccnc3n2)cc1Cl	71*	-40	-25	78*
CCNC(=O)c1c(N)sc2c1CCCCC2	62*	.	.	92*
O=C(Nc1ccccc1)Nc1cccc(C(F)(F)F)c1	6	3	-12	-7
CC1(C)CC(=O)C/C(=N\NC(=O)Cc2ccccc2)C1	+	-10	-4	93*
COc1cc(Cl)c(C)cc1NC(=O)CSc1sc2c(O)cc(=O)[nH]c2c1C#N	71*	-60	-20	44*
Cc1ccc(S(=O)(=O)/N=C2\SC(CC(=O)Nc3ccc(F)cc3)C(=O)N2c2ccccc2)cc1 (stereo unspecified)	4	-1	13	-2
COc1ccc(/C=N/NC(=O)c2ccccc2Cl)cc1CSc1nc2ccccc2s1	-10	31*	-12	-2
Cc1cccc(CN2CCN([C@H]3CS(=O)(=O)N[C@@H]3COCc3ccccc3)CC2)c1	.	26*	-4	.
Cc1cc(C)cc(NS(=O)(=O)CCCS(=O)(=O)Nc2cc(C)cc(C)c2)c1	.	1	10	.
CCOC(=O)COc1ccc2c(C#N)c3ccccn3c2c1	83	-13	43*	-1
O=C(COC(=O)c1ccccn1)Nc1ccc2c(c1)OCCO2	.	14	5	.
c1ccc(C[C@H]2COc3c4ccccc4nn32)cc1	.	26*	.	.
SMILES	eIF4H inh	CendR NRP1 mod	PABP1 MLLE inh	PABP FP inh
CCCN1CCC(NC(=O)Nc2ccc(OC)c(OC)c2)CC1	3	49*	8	-4
COc1ccc(NC(=S)N(CCN2CCOCC2)Cc2ccccc2F)cc1	-1	24*	-63	20
CCCCN(CC(O)COc1cccc(C)c1)CC(O)COc1cccc(C)c1 (stereo unspecified)	7	8	8	2
O=C(COc1cc2oc(=O)c3c(c2cc1Cl)CCCC3)NCC1CCC(C(=O)O)CC1 (stereo unspecified)	-2	6	-1	22
COC(=O)C1=C(C)NC(=O)/C1=C\c1cc(C)n(-c2cc(C)cc(C)c2)c1C	83*	2	-5	97*
CC(C)C(=O)Nc1cccc(NC(=S)NC(=O)c2ccc([N+](=O)[O-])cc2)c1	-10	-1	-53	5
O=C(Cn1cc(C(F)(F)F)cc(Cl)c1=O)Nc1cc(S(=O)(=O)N2CCOCC2)ccc1Cl	-13	22*	2	29
Cc1noc(C)c1NC(=O)N(C)C[C@H]1Oc2c(NC(=O)NC(C)C)cccc2C(=O)N([C@H](C)CO)C[C@@H]1C	.	25*	-14	.
COc1ccc(-n2c(C(C)n3nc(C)c([N+](=O)[O-])c3C)n[nH]c2=S)cc1 (stereo unspecified)	-4	8	-18	-72
COC(=O)CCCC1=CC2=CC(=O)C(C)(OC(=O)c3cccs3)C(=O)C2=CN1C1CCCCC1 (stereo unspecified)	18	14	16	11
